Drawing on PubChem BioAssay AID588664 (The Scripps Research Institute Molecular Screening Center, 2011), this text covers inhibition for five molecules.

Screen size: about 360,000 compounds; about 1,400 (0.39%) were called active. Shown is part of a subset that was picked to be rich in actives. Unmarked numbers belong to inactive results. Cut-off read from the data, not from the text of the source: active = inhibition above about 5% (passing the limit was not always enough); inactive = the rest.

Chain of Tyrosine-protein kinase ABL1 (Homo sapiens) + Ras and Rab interactor 1 (Homo sapiens) (P00519 whole entry, looked up): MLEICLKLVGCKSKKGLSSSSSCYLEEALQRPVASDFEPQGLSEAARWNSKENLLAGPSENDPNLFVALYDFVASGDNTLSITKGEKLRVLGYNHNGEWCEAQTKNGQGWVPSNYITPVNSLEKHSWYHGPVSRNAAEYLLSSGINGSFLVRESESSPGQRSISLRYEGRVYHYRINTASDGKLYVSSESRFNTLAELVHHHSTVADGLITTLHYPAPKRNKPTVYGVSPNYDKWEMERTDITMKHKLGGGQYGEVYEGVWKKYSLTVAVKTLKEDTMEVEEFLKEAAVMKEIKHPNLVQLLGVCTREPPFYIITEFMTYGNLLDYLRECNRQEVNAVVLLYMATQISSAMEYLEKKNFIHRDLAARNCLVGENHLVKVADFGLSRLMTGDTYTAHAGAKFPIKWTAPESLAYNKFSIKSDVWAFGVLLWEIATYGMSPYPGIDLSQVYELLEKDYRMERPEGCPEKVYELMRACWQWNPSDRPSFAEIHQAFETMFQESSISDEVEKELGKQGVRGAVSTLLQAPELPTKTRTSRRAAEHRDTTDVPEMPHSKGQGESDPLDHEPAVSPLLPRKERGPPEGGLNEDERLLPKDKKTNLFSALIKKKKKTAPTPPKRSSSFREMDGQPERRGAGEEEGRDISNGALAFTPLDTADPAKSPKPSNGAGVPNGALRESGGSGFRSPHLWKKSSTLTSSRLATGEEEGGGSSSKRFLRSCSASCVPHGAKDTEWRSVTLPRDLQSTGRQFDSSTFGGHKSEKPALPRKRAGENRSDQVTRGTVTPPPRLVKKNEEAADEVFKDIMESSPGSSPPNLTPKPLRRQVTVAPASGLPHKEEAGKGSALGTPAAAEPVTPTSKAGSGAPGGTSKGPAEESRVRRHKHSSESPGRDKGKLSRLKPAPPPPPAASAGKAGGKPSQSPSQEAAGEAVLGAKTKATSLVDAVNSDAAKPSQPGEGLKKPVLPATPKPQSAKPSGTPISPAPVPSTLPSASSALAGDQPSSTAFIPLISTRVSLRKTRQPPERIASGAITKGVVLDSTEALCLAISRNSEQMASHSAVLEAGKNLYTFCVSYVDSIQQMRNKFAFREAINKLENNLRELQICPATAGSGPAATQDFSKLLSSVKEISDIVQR
Chain of Tyrosine-protein kinase ABL1 (Homo sapiens) + Ras and Rab interactor 1 (Homo sapiens) (Q13671 whole entry, looked up): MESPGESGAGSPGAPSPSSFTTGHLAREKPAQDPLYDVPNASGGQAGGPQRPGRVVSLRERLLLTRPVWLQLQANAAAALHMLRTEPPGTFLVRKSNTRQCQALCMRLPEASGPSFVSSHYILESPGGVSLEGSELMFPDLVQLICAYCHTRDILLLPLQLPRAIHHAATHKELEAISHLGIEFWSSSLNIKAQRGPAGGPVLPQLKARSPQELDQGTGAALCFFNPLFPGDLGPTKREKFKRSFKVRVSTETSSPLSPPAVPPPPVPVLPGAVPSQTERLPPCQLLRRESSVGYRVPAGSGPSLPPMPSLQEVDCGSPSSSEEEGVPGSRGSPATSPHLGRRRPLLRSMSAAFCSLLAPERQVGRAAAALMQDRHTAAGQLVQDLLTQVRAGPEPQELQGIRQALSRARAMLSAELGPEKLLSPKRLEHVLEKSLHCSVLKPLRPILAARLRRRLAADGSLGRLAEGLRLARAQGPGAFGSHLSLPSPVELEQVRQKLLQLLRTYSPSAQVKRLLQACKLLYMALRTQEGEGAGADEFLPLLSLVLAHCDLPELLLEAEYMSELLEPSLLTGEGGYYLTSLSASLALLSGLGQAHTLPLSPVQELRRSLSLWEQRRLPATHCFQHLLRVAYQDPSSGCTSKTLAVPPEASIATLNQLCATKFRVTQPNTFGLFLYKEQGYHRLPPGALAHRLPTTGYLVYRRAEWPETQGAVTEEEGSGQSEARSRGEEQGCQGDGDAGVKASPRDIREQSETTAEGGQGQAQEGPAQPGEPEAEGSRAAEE

This experiment addresses Tyrosine-protein kinase ABL1 (Homo sapiens) + Ras and Rab interactor 1 (Homo sapiens) (UniProt P00519+Q13671). The experiment in a line: disruptors of human Abl and Rin1 association – biochemical, TR-FRET, primary screen (AID 588664). To be noted: TR-FRET Rin1/Abl binding, at 7.35 µM, active compounds read high.
In general, inhibition refers to the relative decrease from the control value, in per cent. Regarding `COc1ccc(-n2nnnc2C(c2cccc3ccccc23)N2CCC(n3c(=O)[nH]c4ccccc43)CC2)cc1` (stereo not given), the inhibition is 0.78%. With `COc1ccc2[nH]c3c(c2c1)CCN[C@H]3C` the figure was -0.17%; with `CSCCC(c1nnnn1C(C)(C)C)N1CCC(n2c(=O)[nH]c3ccccc32)CC1` (stereo not given), 19.1% (active). With `CCc1nnc(NS(=O)(=O)c2ccc(N=Cc3c(O)n(-c4ccccc4)c(=O)[nH]c3=O)cc2)s1` the figure was 4.11%; with `O=c1[nH]c2ccccc2n1C1CCN(C(c2ccccc2)c2nnnn2Cc2ccccc2)CC1` (stereo not given), -0.41%.
